The structures appear in SMILES notation. Among all 94,000 compounds or so, about 4,000 (4.3%) were called active. About 29% were inconclusive and are not listed. The sample as a whole holds a higher share of actives than the screen did. Unmarked numbers belong to inactive results. The call rests on the fitted dose curve; in most records, active means well fitted inhibition curve with a large enough effect; inconclusive means small, poorly fitted or top-dose-only effect; inactive means no such curve, though single readings can be large or run the other way.
On the % scale 0 is the no-effect control and ±100 the full control effect; potency means the concentration at half of the fitted maximal effect.

A short description of this test: Cytotoxic Profiling in NIH 3T3 Cell Line of Diverse Libraries Using Quantitative High-Throughput Screening. Further: nearly all actives have a fitted effect of over 55% in size. The settings on record: NIH 3T3 viability, CellTiter-Glo ATP luminescence, 48-72 h; series mostly up to 96.7 µM; activity change, negative = cytotoxicity: at the top concentration. The essentials: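 Cells were seeded at 400 per well, treated with pin-transferred compound, and kept 48 or 72 hr at 37 °C before CellTiter-Glo addition and luminescence imaging of cellular ATP.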
Consider `Cc1nn(-c2ccc(C(C)C)cc2)c(C)c1[C@@H]1C=C[C@@H](NC(=S)NCC(C)C)C1`, for which the Potency was 22.4 µM (active).
As for `O=C(c1ccccn1)N1CCn2c(nnc2C2CCCNC2)C1` (stereo not drawn), the “activity change, negative = cytotoxicity” value is 4.23% [at 138 µM].
Consider `CC(=O)N1CCC[C@@H]1C(=O)N1CCC(N2CCOC2=O)CC1`, for which the “activity change, negative = cytotoxicity” value was -12.4% [at 138 µM].
On the same count and under the same terms, the value for `COc1cccc(CN2CC3(C2)C(=O)N(Cc2ccccc2F)C(=O)[C@@H]2C[C@@H](O)CN23)c1` was -5.45%; that for `O=C([C@@H]1C[C@H](F)CN1C(=O)Cc1ccccc1Cl)N1CCCCC1` was -1.58%; that for `CC(=O)c1cccc(NC(=O)Cn2c(-c3ccc(Cl)cc3)nc(C)cc2=O)c1` was -23.6%.
As for `O=C(c1cccnc1)N1CCC(Cc2nc(C3CCOCC3)no2)CC1`, the “activity change, negative = cytotoxicity” value is -28.1%.
For `CCN1c2cc(C(=O)Nc3ccc(F)c(Cl)c3)ccc2C(=O)N2CCCCC21` (stereo not drawn), the Potency was 25.1 µM (active).
Turning to `O=C(NCCc1ccccn1)c1ccc2c(c1)OCCN(c1ccccc1)C2`, the “activity change, negative = cytotoxicity” value was -16.9% [at 138 µM].
The same measure, in the same setting: next, `CC(C)NC(=O)C1CCC(=O)N1C1CCN(C(=O)C2CCCCC2)CC1` (stereo not drawn): 1.11%.
`O=C(COc1ccc(NC(=O)C2CC2)cn1)NCc1ccc(F)cc1F`: the “activity change, negative = cytotoxicity” value was -0.432%.
In the case of `O=C1CCN([C@@H]2CCC[C@H]2O)c2cc3c(cc2CN1Cc1ccccc1)OCO3`, the call was inactive.
Consider `O=C(c1c[nH]c2ccccc12)N1CCC2(COc3ccncc3S(=O)(=O)N2)C1` (stereo not drawn), for which the “activity change, negative = cytotoxicity” value was -4.03%.
For `COc1cccc(-c2ccc(C(=O)N3CCC(NC(=O)Cc4ccc(F)cc4)CC3)cc2)c1`, the Potency was 39.8 µM (active).
With `CCOc1ccc(C(=O)N2C[C@@H](CO)[C@H](c3ccncc3)C2)cc1`, the “activity change, negative = cytotoxicity” value was -12.1%.
Still for that read-out and setting: the value for `CCn1cnnc1CC1CCN(C(=O)C2CCN(Cc3nc(-c4cccc(C)c4)oc3C)CC2)CC1` was -19%.
In the case of `O=C1Cc2c(-c3ccc(CO)cc3)n[nH]c2CN1CC1CCOCC1`, the Potency is 79.4 µM (active).
For `COc1nccnc1NC1CCN(C(=O)CCc2ccccc2)CC1`, the “activity change, negative = cytotoxicity” value was -22.2%.
On the same count and under the same terms, next, `Cn1c(=O)n([C@H]2CCCN(C(=O)C3CC=CC3)C2)c2ncccc21`: -9.11%; `Cn1cnc(S(=O)(=O)N[C@H]2CCN(C(=O)CSCC(=O)O)[C@H](C(=O)N[C@H](Cc3ccccc3)C(N)=O)C2)c1`: 0.91%.
On to `O=C1CCN(C(=O)Cc2c[nH]c3ccccc23)CCCCCCN1`, for which the compound was classed as inactive.
`COc1ccc(F)cc1-c1ccc(CN2CCC(NC(=O)c3ccccc3)C2)cc1` (stereo not drawn): the Potency was 35.5 µM (active).
Consider `CCN1CC(C(=O)NCC2(c3ccccc3F)CCCC2)CC1=O` (stereo not drawn), for which the “activity change, negative = cytotoxicity” value was -19.2%.
The same measure, in the same setting: the value for `Cc1cc(C(=O)NCC2(COc3cccnc3)C[C@@H](O)[C@@H](O)C2)n(C)n1` (stereo partly drawn) was -25.3% [at 174 µM]; that for `COCCn1c(C)cc(C(=O)N2CCCCCCNC(=O)CC2)c1C` was -18.9%.
Regarding `COCCN1CCOC2(CCN(Cc3ccc(F)cc3F)CC2)C1=O`, the “activity change, negative = cytotoxicity” value is -26.7% [at 138 µM].
In the case of `Cc1cc(Cl)ccc1-c1ccc(CN)cc1`, the Potency was 31.6 µM (active).
Consider `Cc1cccc(-c2noc([C@@H]3Cc4nc[nH]c4CN3C(=O)CCC(=O)O)n2)c1`, for which the “activity change, negative = cytotoxicity” value is -4.77% [at 174 µM].
On the same count and under the same terms, next, `COCCNC(=O)C(C)[C@@H]1CC[C@@]2(C)CC[C@H](NC(=O)c3ccccc3)[C@@H](C)[C@@H]2[C@H]1O` (stereo partly drawn): -1.63% [at 138 µM]; `CN1c2cc(C(=O)Nc3ccc(F)cc3)ccc2C(=O)N2CCCCC21` (stereo not drawn): -2.47%; `CN1CCC(NC[C@H]2O[C@@H]3C[C@@H](CC(=O)NCc4cnn(C)c4)O[C@@H]3[C@@H]2O)CC1`: 1.18% [at 174 µM].
As for `COc1ccc(S(=O)(=O)NCCc2noc(-c3ccncc3)n2)cc1`, the “activity change, negative = cytotoxicity” value was -28.4%.
Consider `Cn1ccc(Nc2cc3c(cn2)CN(CCc2ccccc2)CCN3)n1`, for which the Potency is 79.4 µM (active).
Same read-out and setting: the value for `Cc1nn(-c2ccc(C(C)C)cc2)c(C)c1[C@@H]1C=C[C@@H](NC(=O)Nc2ccccc2)C1` was 50.1 µM (active).
Turning to `CCN1c2cc(C(=O)NCc3cccc(F)c3)ccc2C(=O)N2CCCCCC21` (stereo not drawn), the “activity change, negative = cytotoxicity” value was -29.3%.
On to `CC(C)C(=O)N1CCC(OC2CCN(Cc3ccccc3)CC2)CC1`, for which the “activity change, negative = cytotoxicity” value was -29.4%.
In the case of `COc1ccccc1-c1cc(C(=O)N(C)C)nc2c1cnn2C`, the result was inactive.
`O=C1CC(c2ccccc2)N(C(=O)CNC(=O)NCc2ccc(F)cc2)CCCCCN1` (stereo not drawn): the compound was classed as inactive.
`Cc1noc(C)c1[S+](=O)([O-])N1CCCC2(CC(Cc3ccccc3)=NO2)C1` (stereo not drawn): the “activity change, negative = cytotoxicity” value was -15.9%.
On to `CC(C)CNC(=O)C1CCCN(c2nccc(Nc3ccccc3F)n2)C1` (stereo not drawn), for which the Potency was 44.7 µM (active).
As for `CN1C(=O)CC[C@]2(C(=O)NCc3ccc4c(c3)OCO4)CCCC[C@@H]12`, the “activity change, negative = cytotoxicity” value was -2.74%.
Still for that read-out and setting: next, `CCNC(=O)O[C@@H]1CO[C@H]2[C@@H]1OC[C@@H]2NC(=O)c1cccc(C(=O)OC)c1`: 1.15% [at 174 µM]; `COc1ccccc1CNC(=O)CN1CC[C@](C)(O)[C@@H](O)C1`: 3.14%.
Regarding `COc1ccc(OCC2(C)COc3ccc(C(=O)Nc4cccnc4)cc3N2)cc1` (stereo not drawn), the Potency is 44.7 µM (active).
On to `O=C(c1ccco1)N1Cc2[nH]cnc2C[C@H]1c1nc(-c2ccncc2)no1`, for which the “activity change, negative = cytotoxicity” value is -11.2% [at 138 µM].
`CC(C)CCNC(=O)c1cnc2c(c1)N(Cc1ccccc1)CCC2`: the Potency was 79.4 µM (active).
As to `O=C(Cn1c2c(c(=O)n1Cc1ccccc1)CCN(Cc1ccccc1)C2)NCc1cccc(Cl)c1`, the “activity change, negative = cytotoxicity” value is -22.1%.
Same read-out and setting: the value for `COc1ccc(CCC(=O)N2CCCC3(CC2)CN(C)C(=O)O3)cc1OC` (stereo not drawn) was -0.528%.

Source of the values: PubChem BioAssay AID1345082 (National Center for Advancing Translational Sciences (NCATS), 2018).
